The structures appear in SMILES notation. “And” between values parts separate entries of the source, which are not always exact repeats. Identical values can stand only once. Inconclusive results are not listed. A call without a number means that no potency is given here. The source made the active and inactive calls. The call rests on the fitted dose curve; in most records, active means well fitted inhibition curve with a large enough effect; inconclusive means small, poorly fitted or top-dose-only effect; inactive means flat fitted curve, though single readings scatter. Where a SMILES comes first, the peptide text is derived from it. Bridges are numbered along the chain shown (N, C = ends). [ ]: non-standard residue; d: D form. The star is where a group is joined. X2 = CC[C@H](C)CCCCC(=O)*; Dab = NCC[C@H](N)C(=O)O
Potency means the concentration at half of the fitted maximal effect.

The nature of the test: P-glycoprotein substrates identified in KB-8-5-11 adenocarcinoma cell line, qHTS therapeutic library screen (AID 1346987). Further: nearly all actives have a fitted effect of over 65% in size. To be noted: KB-8-5-11 (P-gp overexpressing) viability, CellTiter-Glo, 72 h; series mostly up to 44.5 µM. An outline of the steps: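 KB-8-5-11, a colchicine-selected P-gp-overexpressing KB-3-1 subline, was grown without colchicine for the assay. Cells were seeded at 500 cells/well, dosed in concentration-response and incubated 72 h at 37 degree C, 5% CO2. Viability was read by CellTiter-Glo luminescence.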
A general note: qHTS replaces the single test concentration by a dilution series.
`CCCCCCCCCCCCCCCC(=O)OC[C@@H](O)[C@H]1OC[C@H](O)[C@H]1O`: the Potency entry is “inactive”.
Regarding `C=CCOc1ccc(CC(=O)O)cc1Cl`, the Potency entry is “inactive”.
To `CCOC(=O)Oc1c(OC)cc(C(=O)O[C@@H]2C[C@@H]3CN4CCc5c([nH]c6cc(OC)ccc56)[C@H]4C[C@@H]3[C@H](C(=O)OC)[C@H]2OC)cc1OC` belongs “inactive”.
The same measure for `CC/C=C\C/C=C\C/C=C\C/C=C\C/C=C\CCCC(=O)O`: “inactive”.
The same measure for `CC(=O)Nc1ccc(NC(=S)NC(=O)c2ccc(C(C)(C)C)cc2)cc1`: 6.51 µM (active) and 9.2 µM (active); for `C[S+](C)CCC(N)C(=O)O` (centres undefined): “inactive”; for `CC(C)CN(C[C@@H](OP(=O)(O)O)[C@H](Cc1ccccc1)NC(=O)O[C@H]1CCOC1)S(=O)(=O)c1ccc(N)cc1`: “inactive”.
Consider `CCCCCCCCCCCC(=O)OCC(O)CO` (centres undefined), for which the Potency entry was “inactive”.
Consider `O=C(O)COc1ccccc1/C=N/NC(=O)c1ccncc1`, for which the Potency entry is “inactive”.
On to `OC/C=C/c1ccccc1`, for which the Potency entry is “inactive”.
To `CC(=O)N[C@@H](C=O)[C@@H](O)[C@H](O)[C@H](O)CO` belongs “inactive”; to `CC[C@H](C)[C@@H]1NC(=O)[C@H](Cc2ccc(O)cc2)NC(=O)[C@@H](N)CSSC[C@@H](C(=O)N2CCC[C@H]2C(=O)N[C@@H](CC(C)C)C(=O)NCC(N)=O)NC(=O)[C@H](CC(N)=O)NC(=O)[C@H](CCC(N)=O)NC1=O`, “inactive”; to `Cc1ncc[nH]1`, “inactive”.
The same measure for `O=C(O)CCCC/C=C(\c1ccccc1)c1cccnc1`: “inactive”.
The same measure for `O=S(=O)(O)CC(S)CS` (centres undefined): “inactive”; for `CCN1\C(=C/C=C/C=C/c2sc3ccccc3[n+]2CC)Sc2ccccc21`: 16.4 µM (active).
For `OCCCNc1ccccc1`, the Potency result is “inactive”.
To `Cn1cc(NC(=O)c2cc(NC(=O)c3cc(NC=O)cn3C)cn2C)cc1C(=O)NCCC(=N)N` belongs “inactive”.
The same measure for `CCC(=O)OC(OP(=O)(CCCCc1ccccc1)CC(=O)N1C[C@H](C2CCCCC2)C[C@H]1C(=O)O)C(C)C` (some centres undefined): “inactive”; for `CC(C)(O/N=C(\C(=O)N[C@@H]1C(=O)N2C(C(=O)[O-])=C(C[n+]3ccccc3)CS[C@H]12)c1csc(N)n1)C(=O)O`: “inactive”.
To `C=C1c2c(Cl)ccc(O)c2C(O)=C2C(=O)[C@]3(O)C(O)=C(C(N)=O)C(=O)[C@@H](N(C)C)[C@@H]3[C@@H](O)[C@H]12` belongs “inactive”; to `C[C@@H]1C[C@H]2[C@@H]3C[C@H](F)C4=CC(=O)C=C[C@]4(C)[C@@]3(Cl)[C@@H](O)C[C@]2(C)[C@H]1C(=O)COC(=O)C(C)(C)C`, “inactive”; to `CC1(C)[C@H]2CC[C@]1(C)[C@H](O)C2`, “inactive”.
Take `CCCCCCCCCC(=O)NO`: the Potency entry is “inactive”.
The same measure for `Cc1nc(NS(=O)(=O)c2ccc(N)cc2)nc(C)c1Br`: “inactive”; for `CN(C)C=Nc1c(I)cc(I)c(CCC(=O)O)c1I`: “inactive”.
The same measure for `O=C(O)[C@H]1CN(C/C=C/P(=O)(O)O)CCN1`: “inactive”.
The same measure for `OB(O)O`: “inactive”; for `NC(N)=NCC1COc2ccccc2O1` (centres undefined): “inactive”.
In the case of `O=C(O)c1ccc(OCCn2ccnc2)cc1`, the Potency result is “inactive”.
The same measure for `CCC(C)[C@@H](N)C(=O)O` (some centres undefined): “inactive”; for `COc1ccc2cc([C@H](C)CO)ccc2c1`: “inactive”; for `Oc1cc(O)cc(O)c1`: “inactive”.
For the compound `CC[C@@]1([C@@H]2O[C@@H]([C@H]3O[C@@](O)(CO)[C@H](C)C[C@@H]3C)C[C@@H]2C)CC[C@H]([C@]2(C)CC[C@]3(C[C@H](O)[C@@H](C)[C@@H]([C@@H](C)[C@@H](OC)[C@H](C)C(=O)O)O3)O2)O1` (stereo in doubt), the Potency is 6.51 µM (active) and 5.8 µM (active).
For the compound `CC1=C[C@H](O)CC(C)(C)[C@H]1/C=C/C(C)=C/C=C/C(C)=C/C=C/C=C(C)/C=C/C=C(C)/C=C/C1=C(C)C[C@@H](O)CC1(C)C`, the Potency entry is “inactive”.
The same measure for `CC[C@H](C)CCCCC(=O)N[C@@H](CCN)C(=O)N[C@H](C(=O)N[C@@H](CCN)C(=O)N[C@H]1CCNC(=O)[C@@H]([C@H](C)O)NC(=O)[C@H](CCN)NC(=O)[C@H](CCN)NC(=O)[C@H](CC(C)C)NC(=O)[C@@H](CC(C)C)NC(=O)[C@H](CCN)NC1=O)[C@@H](C)O` (X2-[Dab]T[Dab][Dab][Dab][dL]L[Dab][Dab][dT]; lactam 4-C): “inactive”; for `FCOC(C(F)(F)F)C(F)(F)F`: “inactive”.
To `CC(=O)N=c1sc(S(N)(=O)=O)nn1C` belongs “inactive”.
To `O=C(O)c1ccc(NC(=O)[C@H](Cc2ccc(O)cc2)NC(=O)c2ccccc2)cc1` belongs “inactive”.

The values above are taken from PubChem BioAssay (NCATS).
